FLuc modulator: counter-screen for miR-21 project: firefly luciferase inhibitors or activators | AID 588342 | hit rate 6.9% among 360,000 | P08659 | Potency, µM (series often up to 57.5 µM), usual class: inhibitors | purified FLuc, Km substrates, luminescence inhibition; also: nearly all actives have a fitted effect of over 55% in size
Target sequence (P08659 whole entry, looked up): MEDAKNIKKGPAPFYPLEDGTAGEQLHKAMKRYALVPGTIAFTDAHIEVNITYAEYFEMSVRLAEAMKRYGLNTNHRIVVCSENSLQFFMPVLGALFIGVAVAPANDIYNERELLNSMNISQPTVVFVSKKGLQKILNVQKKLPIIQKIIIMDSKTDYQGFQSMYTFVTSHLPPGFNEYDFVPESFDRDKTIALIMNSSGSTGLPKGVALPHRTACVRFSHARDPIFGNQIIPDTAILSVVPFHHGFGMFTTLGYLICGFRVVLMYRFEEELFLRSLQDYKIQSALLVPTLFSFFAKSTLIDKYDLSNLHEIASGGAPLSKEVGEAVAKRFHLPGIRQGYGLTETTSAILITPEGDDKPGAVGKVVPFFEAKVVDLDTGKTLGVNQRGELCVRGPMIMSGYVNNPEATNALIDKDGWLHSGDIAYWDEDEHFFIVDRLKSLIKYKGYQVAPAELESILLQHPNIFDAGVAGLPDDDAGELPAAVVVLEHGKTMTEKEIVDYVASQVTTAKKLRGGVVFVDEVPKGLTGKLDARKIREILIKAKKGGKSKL
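Purified P. pyralis luciferase, 10 nM final, with Km-level 10 uM D-luciferin and 10 uM ATP in 50 mM Tris acetate pH 7.5, 10 mM Mg acetate, 0.01% Tween-20, 0.05% BSA; 6-point qHTS titration about 60 µM downward; luminescence read.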
SMN2 splice enh: enhancers of SMN2 splice variant expression. hit rate 2.8% among 210,000. AID 1458. HEK293 SMN2-luciferase splicing reporter, luminescence, 30-36 h. Potency, µM (titrated, usually from 46.1 µM), actives largely listed as activators; also: nearly all actives have a fitted effect of over 55% in size
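qHTS luciferase splicing reporter: luminescence rises when SMN2 exon 7 is included in transfected HEK293 cells. Compound exposure lasted 30-36 h at 37C, with 4.5 mM final sodium butyrate as control, followed by a ONE-Glo read.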
ELG1 genotoxic: inducers of genotoxicity in HEK293T ELG1-luciferase cells; HEK293T ELG1-luciferase reporter, luminescence, 16 h; Potency, µM (doses to about 46 µM), hits mostly activators; hit rate 1.3% among 330,000; AID 504466; also: nearly all actives have a fitted effect of over 60% in size
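16 hr compound incubation (37 °C, 5% CO2) of HEK293T cells carrying luciferase-tagged ELG1; luciferase then measured by ONE-Glo luminescence after 30 min at RT.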
NPC1 prom act: activates the NPC1 promoter. AID 485313. Huh7 NPC1 promoter luciferase reporter, 24 h. hit rate 2.4% among 320,000. Potency, µM (series often up to 9.22 µM), actives largely listed as activators; also: nearly all actives have a fitted effect of over 60% in size
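Luminescence from an NPC1 promoter-driven luciferase reporter in stably transfected Huh7 cells was measured after 24 h compound treatment at 37 °C, followed by 10 min ambient incubation with luciferase detection reagent.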
Rab9 prom act: Rab9 promoter activation | Potency, µM (top dose mostly 9.22 µM), usual class: activators | AID 485297 | hit rate 2.8% among 320,000 | Huh7 Rab9 promoter-luciferase reporter, luminescence, 24 h; also: nearly all actives have a fitted effect of over 60% in size
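Steps: seed 1500 Huh7 Rab9-luc cells per well, rest 2 h at 37 °C; add compound in DMSO; incubate 24 h; add luciferase reagent, 10 min ambient; read luminescence.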
Numbers stand for hits; . = inactive; ? = inconclusive; / = no result shown; [ ] = dose if it differs, or a comment. Hits are enriched below; roughly 7.4% of the tested compounds scored in any of these assays. Calls follow the shape of the dose curve; as a rule, active = well fitted curve in the direction sought with a large enough effect; inconclusive = small, poorly fitted or top-dose-only effect, or another doubt; inactive = no such curve, though single readings can be large; an effect the other way counts as inactive or inconclusive.

SMILES | FLuc modulator | SMN2 splice enh | ELG1 genotoxic | NPC1 prom act | Rab9 prom act
CCCC(=O)n1nc(-c2ccc(Cl)cc2)nc1SC | ? | ? | ? | . | .
CCc1cc(C(=O)N(CCCOC)c2c(N)n(Cc3ccccc3)c(=O)[nH]c2=O)sc1C | . | / | . | . | .
CCOc1ccc(CCNC(=O)c2ccc(CS(=O)Cc3ccc(Cl)cc3)o2)cc1OCC (centres undefined) | . | / | . | . | .
Cc1ccc(S(=O)(=O)N2[C@@H](c3ccc(F)cc3)C(C(=O)O)=CC[C@H]2c2cccs2)cc1 | . | / | . | . | .
CN1C(=C2C(=O)OC(C)(C)OC2=O)Sc2ccccc21 | 15µM | . | ? | 3.5µM | 2.5µM
O=C(Nc1cccc(S(=O)(=O)N2CCCC2)c1)c1ccc2c(=O)n3c(nc2c1)CCCCC3 | 12µM | . | . | . | .
Oc1csc(Cc2nc(-c3ccc(-c4ccccc4)cc3)cs2)n1 | ? | . | . | ? | ?
O=C(N/N=C/c1c[nH]c2ccccc12)c1ccncc1 | ? | . | . | . | .
CN(C)c1ccc(N=Nc2cccc3ccoc23)cc1 | 1.2µM | 3.5µM | 6.5µM | ? | ?
Cc1ccc2c(Cl)c(C(=O)Nc3cc(C)on3)sc2c1 | ? | ? | 8.2µM | 2.82µM | 2.24µM
COC(=O)CC(NC(=O)c1cccs1)c1ccc(OC)c(OC)c1 (centres undefined) | . | . | . | . | .
O=C(CSc1ncnc2c1cnn2-c1ccccc1)NC1CCCC1 | ? | / | ? | . | .
COc1ccc(C(=O)c2ccsc2N)cc1 | 16.9µM | / | ? | 3.55µM | ?
COc1ccc(C(=O)CCC(=O)Nc2ccc(F)cc2F)cc1 | . | / | / | / | /
O=C(/C=C/c1ccc(OC2CSC2)cc1)c1ccccc1 | 0.54µM | . | ? | 3.5µM | 1.8µM
O=C(Nc1ccc(-c2nc3ccccc3o2)cc1)c1ccc2c(c1)OCO2 | . | . | / | / | /
O=C(c1ccc(F)cc1)n1nc(-c2ccccc2)nc1NCc1ccco1 | . | . | / | / | /
CC(C)[C@H](NC(=O)OCc1ccccc1)C(=O)N[C@@H](Cc1c[nH]c2ccccc12)C(=O)O | ? | / | . | . | .
CCN(CC)CCOC(=O)c1ccc(NC(=O)/C=C/c2cccs2)cc1 | . | . | . | . | .
Cc1ccc(Nc2ccc(-n3ccnc3)nn2)cc1C | 17µM | . | . | . | .
Cc1ccc(C(C)NC(=O)c2ccc3c(c2)OCCO3)cc1C (centres undefined) | . | / | . | . | .
O=C(O)c1cccc(C(=O)Nc2cccc(NC(=O)C3CCCO3)c2)c1 (centres undefined) | 2.1µM | / | . | . | .
Cc1ccc(C(=O)N/N=C/c2cc(Br)ccc2O)cn1 | 13µM | / | . | . | .
COc1ccc(NCc2ccc(OC)c(OC)c2)cc1 | ? | . | . | . | .
O=C(CSc1nnc(-c2ccccn2)o1)Nc1cccc(Cl)c1 | / | / | . | ? | 2.2µM
SMILES | FLuc modulator | SMN2 splice enh | ELG1 genotoxic | NPC1 prom act | Rab9 prom act
COc1ccc(NC(C)=O)cc1S(=O)(=O)N1CC=C(c2ccccc2)CC1 | / | / | . | / | /
CC1(C)CC(NC(=O)c2sc3cc(Cl)ccc3c2Cl)CC(C)(C)N1 | . | . | . | . | .
COc1cc(NC(=O)c2ccccc2)c(OC)cc1NC(=O)CN1C(=O)N(C)C2(CCCCC2)C1=O | . | / | . | . | .
CCC(CC)c1nnc(NC(=O)c2ccc3ccccc3n2)s1 | 5.4µM | 13µM | ? | ? | ?
Cc1ccc(C(=O)CC2(O)C(=O)N(Cc3ccccc3Cl)c3ccccc32)o1 (centres undefined) | . | ? | . | . | .
Clc1ccc(OCc2noc(-c3ccsc3)n2)c(Cl)c1 | 4.3µM | / | ? | 2µM | 4µM
O=C(O)C[C@@H](O)C(=O)O | . | . | . | . | .
Cn1nccc1C(=O)N/N=C/c1cccnc1 | . | / | . | . | .
NS(=O)(=O)c1ccc2nc(NC(=O)c3ccc4ncsc4c3)sc2c1 | 2.4µM | / | . | . | .
O=C(OCc1ccccc1)c1ccc2c(c1)-c1ccccc1C2=O | ? | 12.6µM | 10.3µM | ? | ?
CN1CCN(C(=O)c2cc(COc3ccccc3)on2)[C@@H](c2ccccc2)C1 | 9.5µM | / | 13µM | 3.5µM | 2µM
Cc1cc(NC(=O)c2cccc(COc3ccc(Br)cc3)c2)no1 | 9.53µM | 0.355µM | 0.651µM | 0.355µM | 0.447µM
O=C(/C=C/c1ccco1)Nc1ccc2c(c1)OCCO2 | 1.9µM | 8.91µM | . | 2.24µM | 0.631µM
CC(C)NC(=O)c1ccc(NC(=O)N2CCCCc3ccccc32)cc1 | . | / | / | / | /
O=C(OC1CCCCC1)c1cc2ccccc2oc1=O | 7.57µM | / | ? | ? | ?
C=CCN(CC=C)CCOc1cc(C)ccc1[N+](=O)[O-] | . | . | . | . | .
Cc1ccccc1OCc1nc(-c2ccc(NC(=O)c3cccs3)cc2)no1 | 12µM | ? | ? | ? | ?
Cc1ccc(-c2noc(-c3cc(-c4ccc(F)cc4)n[nH]3)n2)cc1 | . | / | / | / | /
COc1ccccc1C1=NNC(=NCc2ccccc2)SC1 | ? | . | . | . | .
Cc1cccc(-c2nc(C#N)c(N3CCC(C)CC3)o2)c1 | . | / | . | . | .
Cc1cc(=O)oc2cc(OC(=O)c3ccco3)ccc12 | 16.9µM | / | . | . | .
O=C(NC1CCCCC1)N1CCN(C(c2ccccc2)c2ccccc2)CC1 | . | . | . | . | .
CSc1ccc(/C=N/NC(=O)c2ccc(C)c(C)c2)cc1 | 19µM | . | . | . | .
COc1ccc(OCC(=O)Nc2ccc(C(=O)Nc3ccccc3C(=O)O)cc2)cc1 | ? | / | . | . | .
CCN1C(=S)SC(=O)C1=C1C=C(C)OC(C)=C1 | ? | . | . | ? | ?
SMILES | FLuc modulator | SMN2 splice enh | ELG1 genotoxic | NPC1 prom act | Rab9 prom act
CC1CCN(C(=O)CCc2nnc(-c3ccccc3)o2)CC1 | 15.1µM | / | ? | ? | ?
CCOC(=O)C1CCCN(C(=O)C(=O)c2cn(CC(=O)N3CCOCC3)c3ccccc23)C1 (centres undefined) | . | / | . | . | .
O=C(Nc1ccccn1)c1ccc(Cl)s1 | ? | / | ? | 2.2µM | 4µM
O=C(CSc1nnc(NC(=O)c2ccccc2F)s1)Nc1ccccc1F | 2.69µM | . | ? | ? | 3.55µM
Cc1ccc(C)c(C(=O)Cn2ncc(Cl)c(Cl)c2=O)c1 | . | . | . | . | .
Cc1ccc(SCC(=O)Nc2ccc3oc(-c4cccc(Cl)c4)nc3c2)cc1 | . | / | / | / | /
COc1ccc(-n2c(C)cc(/C=C3/SC(=O)N(CC(=O)N4CCOCC4)C3=O)c2C)cc1 | 1.7µM | . | . | . | .
NC(=O)C1CCN(S(=O)(=O)c2cccc(S(=O)(=O)N3CCCCC3)c2)CC1 | . | . | . | . | .
Cc1nc(C)c(-c2csc(Nc3cccnc3)n2)s1 | 12µM | ? | ? | . | .
C/C(=N\O)c1sc(-c2ccccc2)nc1C | 8.5µM | 16µM | ? | 4µM | 3.2µM
COc1cccc(/C=C2\SC(N3CCC(C)CC3)=NC2=O)c1OC | 17µM | / | . | . | .
CC1CN/C(=C\C(=O)c2ccccc2)C(=O)N1 (centres undefined) | 12µM | 10µM | ? | 2.8µM | 4µM
